The text below walks through data of PubChem BioAssay.

Active and inactive are the calls of the source. Unless noted, no rule for the calls is given here.

Experiment [1] concerns Wnt5a (protein binding on small-molecule microarray). Nature of the experiment: Wnt5a binders on small-molecule microarray, primary screen, biophysical, 635/667 nm fluorescence (AID 1142).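 Also: fluorescence read at 667 nm with signal to noise per printed feature.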 The note with it: 635 nm fluorescence, higher = more signal.
A short description of experiment [2]: cell viability in Huh7 cells, primary screen, cytotoxicity control for HCV replication inhibitor project, CellTiter-Glo luminescence, basal, 48 h (AID 1143).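 Also: Huh7 hepatoma cells carrying a hepatitis C replication reporter with no stimulus; test concentration not given here.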 The note with it: Huh7 HCV replicon, higher = more signal, called active from +8 up or from −8 down.
The nature of experiment [3]: P. aeruginosa biofilm formation inhibitors, primary screen, PAO1 strain, BacTiter-Glo luminescence, LB-PBS (AID 1144). The note with it: 12 h, higher = more signal.
The nature of experiment [4]: CREB reporter modulators without forskolin, primary screen, cell-based, PC12, CRE-LacZ reporter, unstimulated (AID 1145). The note with it: no forskolin, luminescence, 4.5 h, higher = more signal, called active from +8 up or from −8 down.
The nature of experiment [5]: CREB reporter modulators under forskolin, primary screen, cell-based, PC12, CRE-LacZ reporter, forskolin-stimulated (AID 1146).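 Also: PC12 cells with 6xCRE LacZ reporter stimulated by forskolin 10 µM; beta-galactosidase reporter signal reflecting CREB driven transcription.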 The note with it: luminescence, 4.5 h, higher = more signal, called active from +8 up or from −8 down.
In experiment [6] the target is Streptavidin (Streptomyces avidinii) (UniProt P22629). The experiment is described as follows: streptavidin binders on small-molecule microarray, primary screen, artefact control for SMM compound annotation, biophysical, 635/667 nm fluorescence (AID 1147).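 Also: signal reflects streptavidin binding to arrayed compounds as a control protein.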 Particulars: streptavidin binding, higher = more signal.
A short description of experiment [7]: small-molecule binders of probe aInhba, primary screen, biochemical, small-molecule microarray, 635/667 nm fluorescence (AID 1148).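 Also: score merges 667nm spot fluorescence with signal-to-noise for antibody binding to printed compounds.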 The note with it: higher = more signal.
Experiment [8] has as its target Torsin-1A (Homo sapiens) (UniProt O14656). The experiment is described as follows: torsin A binders from cell lysate, primary screen, small-molecule microarray, wild-type, 635/667 nm (AID 1149). Particulars: COS7 hTOR1A-WT lysate, 635 nm fluorescence, higher = more signal.
The target is the same in experiment [9]. Nature of the experiment: small-molecule binders of mutant TOR1A in lysate, primary screen, cell lysate, small-molecule microarray, COS7 lysate, 635/667 nm fluorescence (AID 1150).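 Also: score pools 667 nm emission and signal to noise measuring lysate protein binding.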 Particulars: COS7 hTOR1A mutant lysate, 635 nm fluorescence, higher = more signal.
The test system of experiment [10] is Sonic hedgehog protein (Shh). Nature of the experiment: small-molecule binders of Shh protein, primary screen, biochemical, small-molecule microarray, 635/667 nm fluorescence (AID 1151).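 Also: Shh protein binding to compounds spotted on small-molecule microarray slides; score combines spot fluorescence intensity with signal-to-noise across triplicate slides.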 Particulars: small-molecule microarray binding, 635 nm fluorescence; higher = more signal.
Experiment [11] can be described thus: E. coli DRC41 culture turbidity changes, primary screen, E. coli filamentation inducer project, strain DRC41, OD650, 48 h (AID 1152).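 Also: E. coli MC1000 strain DRC41 lacking acrAB efflux pump and sulA.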 Particulars: E. coli DRC41 (acrAB sulA), higher = more signal, called active from +8 up or from −8 down.
Experiment [12] is described as follows: small-molecule binders of probe aLefty1, primary screen, biochemical, small-molecule microarray, 635/667 nm fluorescence (AID 1153).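 Also: score merges spot fluorescence with signal-to-noise ratio from the scanned slide images.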 The note with it: higher = more signal.
Experiment [13] can be described thus: PSAC antagonists in infected red cells, primary screen, cell-based, P. falciparum Indochina, OD700, 1 h (AID 1154). Particulars: P. falciparum Indochina infected RBC osmotic lysis, higher = more signal, called active from +8 up or from −8 down.
Experiment [14] is described as follows: PSAC antagonists in infected red cells, primary screen, cell-based, P. falciparum Indochina, OD700, 2 h (AID 1155).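 Also: lysis reports solute entry through the parasite surface anion channel PSAC; channel blockers reduce lysis of infected cells.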 Particulars: P. falciparum Indochina infected erythrocytes, osmotic lysis OD700; higher = more signal, called active from +8 up or from −8 down.
Experiment [15] can be described thus: osmotic lysis modulators in infected erythrocytes, primary screen, PSAC antagonist project, cell-based, P. falciparum Indochina, OD700, 3 h (AID 1156). The note with it: higher = more signal, called active from +8 up or from −8 down.
The nature of experiment [16]: PSAC antagonists in infected red cells, primary screen, cell-based, P. falciparum Indochina, OD700, 18 h (AID 1157). The note with it: P. falciparum Indochina infected erythrocytes, osmotic lysis OD700, 18 h; higher = more signal, called active from +8 up or from −8 down.
A short description of experiment [17]: modulators of S6 phosphorylation in cells, primary screen, cell-based, A549, cytoblot, luminescence, serum-stimulated (AID 1158).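 Also: serum-stimulated A549 lung adenocarcinoma cells; signal is phosphorylated S6 detected by cytoblot immunostaining with HRP secondary.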 The note with it: A549 phospho-S6 cytoblot, 5 h, higher = more signal.
Experiment [18] deals with NADPH oxidase 2 (Homo sapiens) (UniProt P04839). The experiment is described as follows: NOX2-dependent H2O2 signal modulators, primary screen, NOX inhibitor project, cell-based, HEK293-NOX2, PMA-stimulated, Amplex Red fluorescence (AID 1159). Also: test concentration not given here. Particulars: 45 min, higher = more signal, called active from +8 up or from −8 down.
The target in experiment [19] is NADPH oxidase 4 (Homo sapiens) (UniProt Q9NPH5). Nature of the experiment: NOX4-dependent H2O2 signal modulators, primary screen, NOX inhibitor project, cell-based, HEK293-NOX4, tetracycline-induced, Amplex Red fluorescence (AID 1160). Particulars: 45 min, higher = more signal, called active from +8 up or from −8 down.
Experiment [20] addresses NADPH oxidase 5 (Homo sapiens) (UniProt Q96PH1). Nature of the experiment: NOX5-dependent H2O2 signal modulators, primary screen, NOX inhibitor project, cell-based, HEK293-NOX5, Amplex Red fluorescence (AID 1161). The note with it: HEK293-NOX5, ionomycin, 45 min, higher = more signal.

Chain of NADPH oxidase 2 (Homo sapiens) (P04839 whole entry, looked up): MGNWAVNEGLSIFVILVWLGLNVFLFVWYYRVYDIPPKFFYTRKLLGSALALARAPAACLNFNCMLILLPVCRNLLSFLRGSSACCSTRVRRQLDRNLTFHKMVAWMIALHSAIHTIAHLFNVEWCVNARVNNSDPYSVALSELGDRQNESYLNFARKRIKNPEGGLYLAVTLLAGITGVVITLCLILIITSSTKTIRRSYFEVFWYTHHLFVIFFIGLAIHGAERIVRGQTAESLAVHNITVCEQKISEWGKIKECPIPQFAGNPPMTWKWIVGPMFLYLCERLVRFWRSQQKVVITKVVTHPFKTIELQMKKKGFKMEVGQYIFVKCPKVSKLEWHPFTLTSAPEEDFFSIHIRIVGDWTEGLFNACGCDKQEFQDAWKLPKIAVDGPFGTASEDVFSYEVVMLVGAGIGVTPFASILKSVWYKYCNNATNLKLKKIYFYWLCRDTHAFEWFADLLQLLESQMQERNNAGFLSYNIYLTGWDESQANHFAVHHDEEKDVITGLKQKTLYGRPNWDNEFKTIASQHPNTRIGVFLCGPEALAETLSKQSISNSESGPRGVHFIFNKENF
Chain of Torsin-1A (Homo sapiens) (O14656 whole entry, looked up): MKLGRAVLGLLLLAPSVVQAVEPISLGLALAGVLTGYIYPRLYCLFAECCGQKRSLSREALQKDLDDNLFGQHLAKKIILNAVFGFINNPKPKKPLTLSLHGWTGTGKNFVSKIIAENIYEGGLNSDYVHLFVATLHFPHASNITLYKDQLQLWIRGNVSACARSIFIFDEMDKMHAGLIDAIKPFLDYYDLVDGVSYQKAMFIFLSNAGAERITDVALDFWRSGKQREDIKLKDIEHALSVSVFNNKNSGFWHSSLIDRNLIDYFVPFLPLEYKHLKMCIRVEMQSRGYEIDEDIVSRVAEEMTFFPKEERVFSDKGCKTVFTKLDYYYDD
Chain of NADPH oxidase 5 (Homo sapiens) (Q96PH1 whole entry, looked up): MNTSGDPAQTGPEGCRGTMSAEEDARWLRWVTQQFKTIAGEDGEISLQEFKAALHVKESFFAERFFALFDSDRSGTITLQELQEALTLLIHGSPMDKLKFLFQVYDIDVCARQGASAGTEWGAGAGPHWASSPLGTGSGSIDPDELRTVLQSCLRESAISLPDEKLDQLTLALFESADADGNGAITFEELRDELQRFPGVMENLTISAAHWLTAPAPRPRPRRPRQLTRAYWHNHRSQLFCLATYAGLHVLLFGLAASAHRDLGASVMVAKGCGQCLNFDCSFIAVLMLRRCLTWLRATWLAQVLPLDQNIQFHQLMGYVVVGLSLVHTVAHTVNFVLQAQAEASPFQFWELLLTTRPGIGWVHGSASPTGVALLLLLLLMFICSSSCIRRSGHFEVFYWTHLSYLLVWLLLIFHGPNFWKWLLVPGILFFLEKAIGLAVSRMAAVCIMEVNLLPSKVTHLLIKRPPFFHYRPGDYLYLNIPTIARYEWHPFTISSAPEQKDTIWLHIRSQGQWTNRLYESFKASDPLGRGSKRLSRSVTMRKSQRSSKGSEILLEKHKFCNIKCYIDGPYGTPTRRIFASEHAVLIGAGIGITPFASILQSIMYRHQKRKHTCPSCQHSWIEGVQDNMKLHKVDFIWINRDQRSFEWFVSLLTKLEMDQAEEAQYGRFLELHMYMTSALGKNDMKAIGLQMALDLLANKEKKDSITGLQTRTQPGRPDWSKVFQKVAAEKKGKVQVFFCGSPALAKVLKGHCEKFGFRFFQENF
Chain of NADPH oxidase 4 (Homo sapiens) (Q9NPH5 whole entry, looked up): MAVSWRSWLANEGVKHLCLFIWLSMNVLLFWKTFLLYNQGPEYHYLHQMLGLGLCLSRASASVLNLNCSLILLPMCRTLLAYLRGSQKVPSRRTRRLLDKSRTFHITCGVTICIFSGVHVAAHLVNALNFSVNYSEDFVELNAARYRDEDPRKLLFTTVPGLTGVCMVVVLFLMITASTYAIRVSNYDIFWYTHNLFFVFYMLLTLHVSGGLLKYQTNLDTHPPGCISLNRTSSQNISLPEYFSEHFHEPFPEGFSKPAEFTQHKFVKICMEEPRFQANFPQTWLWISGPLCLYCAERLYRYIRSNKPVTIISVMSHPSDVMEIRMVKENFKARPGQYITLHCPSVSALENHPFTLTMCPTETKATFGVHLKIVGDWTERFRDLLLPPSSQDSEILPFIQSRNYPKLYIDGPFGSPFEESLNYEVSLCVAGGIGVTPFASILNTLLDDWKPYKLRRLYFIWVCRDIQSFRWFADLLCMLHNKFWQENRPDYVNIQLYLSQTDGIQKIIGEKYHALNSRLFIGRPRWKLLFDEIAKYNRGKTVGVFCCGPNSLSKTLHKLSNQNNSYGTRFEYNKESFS
Chain of Streptavidin (Streptomyces avidinii) (P22629 whole entry, looked up): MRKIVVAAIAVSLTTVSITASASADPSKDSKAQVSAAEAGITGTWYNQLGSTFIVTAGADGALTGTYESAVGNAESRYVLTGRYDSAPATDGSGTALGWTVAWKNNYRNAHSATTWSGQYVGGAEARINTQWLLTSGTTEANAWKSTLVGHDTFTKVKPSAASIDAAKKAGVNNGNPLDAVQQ

For `COC(=O)[C@@H]1N=C(c2ccc(OCCCO)cc2)O[C@@H]1c1ccccc1`, the composite z-score was -0.508 in experiment [1]; -0.913 in [6]; -0.0762 in experiment [7]; 1.01 in experiment [8]; 0.695 in experiment [9]; -0.703 in experiment [10]. This compound yielded a composite z-score in experiment [12] of -0.717. For the same compound, the z-score in experiment [2] is -1.64 (inactive); in [3] it was -1.06 (inactive); in experiment [4] it was -0.594 (inactive); in [5], -1.38 (inactive); in experiment [11] it was 0.813 (inactive); in [13], 24.5 (active). In addition, the z-score in experiment [14] is 12.5 (active); in experiment [15], -1.03 (inactive); in experiment [16] it was 0.82 (inactive); in experiment [17] it was 0.264; in experiment [18], -0.499 (inactive); in experiment [19] it was 1.02 (inactive). The same compound yielded a z-score in [20] of -0.273.
Take `[N-]=[N+]=Nc1ccccc1C[C@]1(C(=O)N2CCOCC2)COC(c2ccc(OCCCO)cc2)=N1`: the composite z-score in experiment [1] is 0.375; in [6], 1.42; in experiment [7] it was 0.191; in [8], 0.442; in experiment [9], 0.507; in experiment [10], -1.01. Besides, the composite z-score in [12] came to 0.401. Moreover, the z-score in [2] was -4.38 (inactive); in experiment [3] it was -0.33 (inactive); in experiment [4], 0.344 (inactive); in [5], -0.687 (inactive); in experiment [11], 1.59 (inactive); in experiment [13], 24.6 (active). Further, the z-score in experiment [14] is 7.83 (inactive); in [15], 1.52 (inactive); in experiment [16], -0.779 (inactive); in experiment [17], 0.779; in experiment [18], -3.84 (inactive); in experiment [19], -0.00663 (inactive). Moreover, the z-score in experiment [20] was -1.73.
On to `COCCOC(=O)N1C(=O)[C@@]2(c3cc(C#CC4=CCCCC4)ccc31)[C@H](C(=O)Nc1nc3ccccc3s1)[C@H]1C(=O)O[C@H](c3ccccc3)[C@H](c3ccccc3)N1[C@@H]2c1ccc(O)cc1`, for which the composite z-score in experiment [1] is 0.381; in [6], 1.25; in experiment [7], -0.0178; in [8], 1.15; in experiment [9], 0.358; in experiment [10], 2.06. In [12], this compound returned a composite z-score of 0.103. Moreover, the z-score in experiment [2] was -0.67 (inactive); in experiment [3] it was 0.288 (inactive); in experiment [4] it was 0.532 (inactive); in [5], 0.817 (inactive); in [11] it was -0.61 (inactive); in [13] it was 0.141 (inactive). The z-score was 0.524 (inactive) in experiment [14]; -0.0845 (inactive) in experiment [15]; 1.2 (inactive) in experiment [16]; -0.123 in experiment [17]; 0.843 (inactive) in experiment [18]; -0.44 (inactive) in experiment [19]. Moreover, the z-score in experiment [20] worked out at 0.759.
Take `CC(=O)NCCCC[C@@H]1NC(=O)[C@@H]2C[C@H](C(=O)NCCCCCN)[C@H](c3ccc(O)cc3)N2C1=O`: the composite z-score in experiment [1] is 0.66; in [6], 0.977; in [7], 0.221; in experiment [8], 1.14; in experiment [9] it was 1.54; in experiment [10], 1.52. In [12], this compound displayed a composite z-score of 0.482. Moreover, the z-score is -0.224 (inactive) in [2]; 0.268 (inactive) in [3]; 0.285 (inactive) in [4]; -0.389 (inactive) in [5]; 2.04 (inactive) in [11]; 1.46 (inactive) in experiment [13]. Besides, the z-score in experiment [14] was 0.374 (inactive); in [15] it was 0.45 (inactive); in [16] it was 0.301 (inactive); in [17], 0.856; in [18] it was 1.93 (inactive); in [19] it was 0.0542 (inactive). The z-score in experiment [20] worked out at 2.86.
Take `O=C1O[C@H](c2ccccc2)[C@H](c2ccccc2)N2[C@H]1[C@@H](C(=O)O)[C@]1(C(=O)Nc3ccc(C#CCCO)cc31)[C@H]2c1ccccc1OCCO`: the composite z-score in experiment [1] is 0.248; in [6], -0.18; in experiment [7], -0.0986; in experiment [8] it was -0.658; in experiment [9], -0.199; in experiment [10], 0.824. For the same compound, the composite z-score in experiment [12] worked out at 0.0026. The z-score was -0.873 (inactive) in [2]; -0.352 (inactive) in experiment [3]; -0.195 (inactive) in experiment [4]; 1.04 (inactive) in [5]; -0.443 (inactive) in experiment [11]; 0.396 (inactive) in [13]. Moreover, the z-score in [14] was -0.353 (inactive); in experiment [15] it was -1.27 (inactive); in experiment [16] it was 0.173 (inactive); in experiment [17] it was -0.0545; in [18], 1.93 (inactive); in experiment [19], 0.226 (inactive). This compound also had a z-score in experiment [20] of 0.636.
